Screening results: PubChem, National Center for Advancing Translational Sciences (NCATS)
HT1080 IDH1KD tx: toxicity to HT-1080 IDH1 knockdown cells (counter line); HT-1080 IDH1 knockdown viability, ATP luminescence, 48 h; Potency, µM (highest dose often 46.1 µM), actives largely listed as cytotoxic; 360,000 tested, 2% active
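Using the IDH1-knockdown HT-1080 line run in the same batch and compound series as the NT line, viability after 48 h at 37 °C was determined by CellTiter-Glo luminescence and expressed as % activity.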
KB-V1 cytotox: KB-V1 MDR subline cytotoxicity. KB-V1 MDR cells viability, CellTiter-Glo, 72 h. Potency, µM (titrated, usually from 46.1 µM), hits mostly cytotoxic. AID 1347076. 400,000 tested, 3.4% active; further: nearly all actives have a fitted effect of over 60% in size
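KB-V1 cells (P-gp-expressing MDR subline of KB-3-1) in phenol-red-free DMEM with 10% FBS were exposed to library compounds over a concentration series for 72 h at 37 degrees C. Viability read by CellTiter-Glo luminescence; concentration-effect curves fitted after normalization.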
IL-1B inflam inh: inhibitors of inflammasome signaling (IL-1 beta secretion); THP-1 LPS/ATP IL-1B secretion, AlphaLISA, 16 h; hits give low values; activity change, % at 57.5 µM; 360,000 tested, 4.7% active; in the data active means activity change below about -50%; inconclusive means mostly about -30% to -49%
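THP-1 cells pretreated 1 hr with compounds (up to 57.5 uM final), then stimulated with LPS (250 ng/mL final) plus ATP (1.25 mM final); secreted IL-1B measured by AlphaLISA after 16 hr, decreased signal indicating inhibition.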
HT1080-NT tox: kills 2HG-producing HT-1080-NT fibrosarcoma cells; AID 686970; HT-1080-NT fibrosarcoma viability, CellTiter-Glo ATP luminescence, 48 h; 360,000 tested, 1.6% active; Potency, µM (highest dose often 46.1 µM), hits mostly cytotoxic;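 further: NT is the 2HG producing partner of a matched IDH1 knockdown line; nearly all actives have a fitted effect of over 55% in size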
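Read-out is CellTiter-Glo luminescence after 10 minutes at room temperature, following 48 hours' compound treatment of HT-1080-NT cells (750 cells/well, RPMI, 5% FBS, 37 degrees C).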
KB-3-1 tox: KB-3-1 parental cell cytotoxicity. KB-3-1 viability, CellTiter-Glo ATP luminescence, 72 h. Potency, µM (series often up to 46.1 µM), hits mostly cytotoxic. 400,000 tested, 1.4% active. AID 1347075; further: nearly all actives have a fitted effect of over 60% in size
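Viability of parental KB-3-1 cells, measured by CellTiter-Glo luminescence, followed a 72 h incubation at 37 °C with pinned compounds in phenol-red-free DMEM containing 10% FBS.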
Large screens that a line does not name were inactive. Hits are enriched below; roughly 8.8% of the tested compounds scored in any of these assays. Unless noted, the call rests on the fitted dose curve; in most records, active means well fitted curve in the direction sought with a large enough effect; inconclusive means small, poorly fitted or top-dose-only effect, or another doubt; inactive means no such curve, though single readings can be large; an effect the other way counts as inactive or inconclusive.

C=CCC[C@@H](Cc1ccc(F)cc1)C(=O)OC[C@H](Cc1c[nH]c2ccccc12)NC(=O)[C@H](CC=C)CC(=O)N(CCO)Cc1ccccc1	HT1080 IDH1KD tx inconclusive, HT1080-NT tox inconclusive
O=C1OC(c2ccc3ccccc3c2O)(c2ccc3ccccc3c2O)c2ccccc21	HT1080 IDH1KD tx inconclusive, IL-1B inflam inh -50.7, KB-3-1 tox inconclusive
CC(Sc1nc2ccccc2c(=O)n1CC1CCCO1)C(=O)N(C)Cc1ccccc1 (stereo not given)	KB-3-1 tox inconclusive
Cc1ccccc1-c1noc(N)c1C#N	HT1080 IDH1KD tx 10µM, KB-V1 cytotox inconclusive, HT1080-NT tox inconclusive
O=C(Nc1ccc(S(=O)(=O)N2CCCC2)cc1)c1ccc(Br)o1	none
S=c1[nH]nc(-c2cccc(Cl)c2)n1/N=C/c1ccc(-c2ccccc2Br)o1	KB-3-1 tox inconclusive
CC(OCC(O)CNCC1COc2ccccc2O1)c1ccc(Cl)cc1 (stereo not given)	HT1080 IDH1KD tx inconclusive, KB-V1 cytotox inconclusive, HT1080-NT tox inconclusive
CCCc1cc(=O)[nH]c(SCc2cc(=O)oc3cc(C)c(C(C)C)cc23)n1	KB-V1 cytotox 21µM
O=C(c1ccco1)N1CCN(C(=O)C2CC(=O)N(c3ccccc3)C2)CC1 (stereo not given)	HT1080 IDH1KD tx inconclusive
CC(Oc1ccc(Cl)cc1Cl)C(=O)Nc1ccncc1 (stereo not given)	HT1080 IDH1KD tx inconclusive, KB-V1 cytotox 9.2µM, HT1080-NT tox inconclusive
CCOC(=O)CSc1nc2ccc(NC(=O)COc3ccccc3C)cc2s1	none (no result: HT1080 IDH1KD tx, IL-1B inflam inh, HT1080-NT tox)
OC(CNCc1ccccc1)(c1ccccc1)c1ccccc1	none
CCOC(=O)C(CC)Sc1nnc2n1C(C)(C)Cc1ccccc1-2 (stereo not given)	KB-V1 cytotox 16µM
Cc1cc(-c2n[nH]c(=S)n2/N=C/C(Cl)=C/c2ccccc2)n[nH]1	HT1080 IDH1KD tx inconclusive, KB-V1 cytotox 21µM, IL-1B inflam inh -97, HT1080-NT tox inconclusive, KB-3-1 tox inconclusive
CCCC(=O)NC(c1ccccc1)c1c(O)ccc2ccccc12 (stereo not given)	none
Cc1ccc(OC(C)C(=O)Nc2ccccc2C(=O)NCc2cccnc2)cc1C (stereo not given)	KB-V1 cytotox inconclusive
CCCCCOc1ccc(/C(C)=N/NC2=NCCN2)cc1	IL-1B inflam inh -65.6
Oc1c(CN2CCCCC2)cc(COCc2ccccc2)c2cccnc12	HT1080 IDH1KD tx 2.9µM, KB-V1 cytotox inconclusive, IL-1B inflam inh -105, HT1080-NT tox 7.3µM, KB-3-1 tox 5.2µM
Nc1c(-c2ccccc2)cnn1-c1cccc([N+](=O)[O-])c1	KB-V1 cytotox 23µM, IL-1B inflam inh inconclusive
CON(c1nc(Cl)nc(N(C)C)n1)S(=O)(=O)c1ccccc1Cl	KB-3-1 tox inconclusive
CC(=O)c1ccc[n+](CC(=O)c2ccc(F)cc2)c1	none (no result: HT1080 IDH1KD tx, IL-1B inflam inh, HT1080-NT tox)
C[C@H](CO)N1C[C@H](C)[C@@H](CN(C)S(=O)(=O)c2cccs2)Oc2c(NC(=O)CCC(F)(F)F)cccc2C1=O	none
COc1ccc(S(=O)(=O)Nc2cccc(N(C)S(C)(=O)=O)c2)cc1Br	KB-V1 cytotox 15µM
O=C(N/N=C/c1cccs1)c1n[nH]c2c1CCC2	HT1080 IDH1KD tx 6.5µM, KB-V1 cytotox inconclusive, HT1080-NT tox 7.3µM, KB-3-1 tox 5.8µM
CNc1nc(Nc2ccc(C(C)=O)cc2)nc(OC(C(F)(F)F)C(F)(F)F)n1	IL-1B inflam inh -58
CCCCCCCCN1C(=O)[C@H](CC(=O)N2CCN(C(=O)c3ccco3)CC2)C[C@@]2(C(=O)OC)CCCCC=C12	HT1080 IDH1KD tx inconclusive, HT1080-NT tox inconclusive
Cc1nc2ccc(NS(=O)(=O)c3c(C)c(C)cc(C)c3C)cc2s1	HT1080 IDH1KD tx 23µM, KB-V1 cytotox inconclusive, HT1080-NT tox inconclusive, KB-3-1 tox inconclusive
COCc1ccc(C(=O)N2CCCC(N3CCN(c4ccc(F)cc4)CC3)C2)o1 (stereo not given)	KB-V1 cytotox inconclusive
CN(CC(=O)Nn1cnnc1)S(=O)(=O)c1ccc(Br)cc1	none
CC1=Nc2cc(C(=O)O)ccc2Sc2ccc(Br)cc21	none
CSc1ccc(CCNC(=O)Cn2nc(C)n3c(cc4sccc43)c2=O)cc1	none (no result: HT1080 IDH1KD tx, IL-1B inflam inh, HT1080-NT tox)
N=c1oc2ccc3ccccc3c2cc1-c1nc(-c2ccccc2)cs1	none
